Test results published in PubChem BioAssay (EPA / NIEHS).
Inconclusive results are not listed. Calls of active or inactive are those of the source. The calls were made as follows, unless noted: active = hit-call score of the fitted dose curve at least 0.9, where 1 is the maximum; inactive = score below 0.9.

Assays:
[1] = ACEA_ER_80hr: ACEA Biosciences xCELLigence Real-Time Cell Analysis on Estrogen Receptor Agonism for Proliferation (AID 2282667; active = hit-call score of the fitted dose curve at least 0.9, where 1 is the maximum); settings: T47D proliferation, impedance (xCELLigence), 80 h
How it was run: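 Estrogen-driven proliferation is captured as electrode impedance in T47D cells 80 h after compound addition. Test articles ran at 8 concentrations, 1:4 dilutions from 100 uM final, in two replicate plates.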

[2] = ATG_CRE_CIS: Attagene CIS-FACTORIAL HepG2 Assay for human cAMP Responsive Element (CRE) binding protein 3 (AID 2282926); settings: HepG2 CRE cis-reporter, Attagene multiplexed mRNA; actives raise or lower the signal
How it was run: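 Transfected HepG2 were treated for 24 hours, then RNA was extracted and reporter cDNA amplified with sequence-specific primers. Labelled fragments were separated by capillary electrophoresis, and the CRE signal was fitted bidirectionally with DMSO as baseline.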

[3] = target: CCAAT/enhancer-binding protein beta (Homo sapiens) (UniProt P17676); assay: ATG_C_EBP_CIS: Attagene CIS-FACTORIAL HepG2 Assay for human CCAAT/Enhancer Binding Protein (C/EBP) beta (AID 2282927); settings: HepG2 Attagene cis-factorial transcription factor reporter; actives raise or lower the signal
How it was run: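 Changes in reporter mRNA, rather than exogenous chimeric receptor activity, reflect native C/EBP signalling in transfected HepG2 cells dosed for 24 h; transcripts are detected by RT-PCR and capillary electrophoresis.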

[4] = ATG_CMV_CIS: Attagene CIS-FACTORIAL HepG2 Assay for human CMV (Internal Marker) (AID 2282928); settings: HepG2 CMV promoter reporter, transcription factor profiling; actives raise or lower the signal;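 also: endpoint acts as a background internal control marker rather than a target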
How it was run: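 After transient transfection of HepG2 with reporter transcription units driven by cis-regulatory promoters, cells receive test chemical for 24 h. Labeled reporter amplicons, digested with HpaI, are sized and quantified by capillary electrophoresis against DMSO.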

[5] = ATG_DR4_LXR_CIS: Attagene CIS-FACTORIAL HepG2 Assay for human Liver X Receptor (LXR), DR4 submotif (AID 2282929); settings: HepG2 Attagene DR4 cis-reporter, mRNA transcription; actives raise or lower the signal
How it was run: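 HepG2 cells transiently transfected with cis-promoter-driven multiplexed reporter units (DR4 element) were dosed for 24 h. Reporter mRNA was quantified by RT-PCR, fluorescent primer extension, HpaI digestion and capillary electrophoresis; bidirectional fitting versus DMSO baseline.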

[6] = target: Aryl hydrocarbon receptor (Homo sapiens) (UniProt P35869); assay: ATG_Ahr_CIS: Attagene CIS-FACTORIAL HepG2 Assay for human Aryl Hydrocarbon Receptor (Ahr) (AID 2282930); settings: HepG2 AhR cis-factorial reporter transcription; actives raise or lower the signal
How it was run: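 HepG2, transient MRTU (cis) transfection, 24 h exposure. RNA → cDNA → PCR → 6-FAM primer extension → HpaI 2 h 37 C → CE. Fit: bidirectional, DMSO baseline.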

[7] = ATG_AP_1_CIS: Attagene CIS-FACTORIAL HepG2 Assay for human Activator Protein 1 (AP-1) (AID 2282931); settings: HepG2 Attagene cis-factorial AP-1 reporter mRNA; actives raise or lower the signal
How it was run: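 HepG2 cells transiently transfected with cis-element-driven multiplex reporter units; 24 h compound exposure. Reporter mRNA quantified by RT-PCR, FAM-labelled fragments resolved by capillary electrophoresis; bidirectional fit versus DMSO baseline.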

[8] = ATG_AP_2_CIS: Attagene CIS-FACTORIAL HepG2 Assay for human Activator Protein 2 (AP-2) (AID 2282932); settings: HepG2 AP-2 cis-reporter, Attagene transcription factor profiling; actives raise or lower the signal
How it was run: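 HepG2, transient MRTU transfection, cis-regulated reporters; 24 h compound exposure; RNA isolated, RT-PCR, 6-FAM labelling, HpaI digest, CE fluorescence. DMSO = negative control/baseline, bidirectional fit.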

[9] = ATG_BRE_CIS: Attagene CIS-FACTORIAL HepG2 Assay for human Bone Morphogenetic Protein (BMP) Response Element (BRE) (AID 2282933); settings: HepG2 BMP response element reporter, Attagene transcription factor profiling; actives raise or lower the signal
How it was run: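 Endogenous transcription factor activity read in transiently transfected HepG2 cells after 24 h chemical exposure. Bidirectional curve fitting against DMSO; readout is reporter transcript level by RT-PCR with capillary electrophoresis of labelled products.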

[10] = target: Retinoic acid receptor alpha (Homo sapiens) (UniProt P10276); assay: ATG_DR5_RAR_CIS: Attagene CIS-FACTORIAL HepG2 Assay for human Retinoic Acid Receptor Alpha (RARE), DR5 submotif (AID 2282934); settings: HepG2 Attagene cis-factorial RARE DR5 reporter, mRNA; actives raise or lower the signal
How it was run: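 HepG2, transient cis-reporter transfection, 24 h exposure. mRNA readout: RT-PCR, FAM label, HpaI cut, capillary electrophoresis. DMSO baseline, gain/loss fitting.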

[11] = ATG_E_Box_CIS: Attagene CIS-FACTORIAL HepG2 Assay for human Enhancer Box (E-box) (AID 2282936); settings: HepG2 E-box cis-reporter transcription, actives raise or lower the signal
How it was run: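 Cells: HepG2 (human liver), transient MRTU transfection. Exposure 24 h. RNA → oligo(dT) RT → PCR → 6-FAM label → HpaI → CE. Activity fitted both directions relative to DMSO.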

[12] = ATG_EGR_CIS: Attagene CIS-FACTORIAL HepG2 Assay for human Early Growth Response 1 (EGR1) (AID 2282938); settings: HepG2 Attagene CIS-FACTORIAL EGR reporter mRNA; actives raise or lower the signal
How it was run: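 HepG2 cells transiently transfected with cis-promoter-driven multiplexed reporter transcription units; reporter mRNA measured 24 h after compound dosing by RT-PCR, 6-FAM primer extension, HpaI digestion and capillary electrophoresis. Bidirectional fit versus DMSO baseline.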

[13] = ATG_M_19_CIS: Attagene CIS-FACTORIAL HepG2 Assay for M19 Transcription Factor (Internal Marker) (AID 2282939); settings: HepG2 Attagene CIS-FACTORIAL M19 internal marker reporter; actives raise or lower the signal
How it was run: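 Internal marker readout, fitted in both directions against DMSO, from HepG2 cells carrying transfected cis-element reporter constructs; RT-PCR and capillary electrophoresis of reporter mRNA after 24 h exposure.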

[14] = ATG_ERE_CIS: Attagene CIS-FACTORIAL HepG2 Assay for Estrogen Response Element (ERE) (AID 2282940); settings: HepG2 ERE cis-reporter, Attagene RNA transcript; actives raise or lower the signal
How it was run: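 After 24 h compound treatment, RNA from transfected HepG2 cells was reverse-transcribed, reporter cDNA PCR-amplified, FAM-labelled, HpaI-cut and resolved by capillary electrophoresis. ERE-driven cis reporter transcripts reflect endogenous factors; gain or loss scored against DMSO.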

[15] = target: Hepatocyte nuclear factor 3-beta (Homo sapiens) (UniProt Q9Y261); assay: ATG_FoxA2_CIS: Attagene CIS-FACTORIAL HepG2 Assay for human Forkhead box A2 (FOXA2) (AID 2282942); settings: HepG2 cis-reporter transcription factor activity, 24 h; actives raise or lower the signal
How it was run: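 HepG2 cells transiently transfected with multiple cis-regulated reporter transcription units, dosed for 24 h. Reporter mRNA measured by RT-PCR, 6-FAM labelling, HpaI digestion and capillary electrophoresis; bidirectional fitting against DMSO baseline.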

[16] = ATG_FoxO_CIS: Attagene CIS-FACTORIAL HepG2 Assay for human Forkhead box O (FoxO) (AID 2282943); settings: HepG2 Attagene cis-reporter, FoxO element, mRNA; actives raise or lower the signal
How it was run: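 Human hepatoma HepG2 cells carry transiently introduced reporter transcription units controlled by cis promoter elements. Chemical treatment lasted 24 h, and mRNA signal was compared with DMSO.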

[17] = ATG_M_61_CIS: Attagene CIS-FACTORIAL HepG2 Assay for M61 Transcription Factor (Internal Marker) (AID 2282937); settings: HepG2 Attagene CIS-FACTORIAL M61 internal marker reporter; actives raise or lower the signal
How it was run: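 HepG2 cells transiently transfected with cis-element-driven multiple reporter transcription units, dosed for 24 h. Reporter mRNA measured by RT-PCR, 6-FAM primer-extension labelling, HpaI digestion and capillary electrophoresis; bidirectional fit versus DMSO baseline.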

[18] = ATG_Ets_CIS: Attagene CIS-FACTORIAL HepG2 Assay for human Erythroblast Transformation Specific (ETS) (AID 2282941); settings: HepG2 ETS cis-reporter transcription, actives raise or lower the signal
How it was run: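 Human HepG2 hepatoma cells were transiently transfected with promoter-driven reporter constructs and treated for 24 hours. Reporter transcripts were quantified by RT-PCR with fluorescent primer extension; bidirectional curve fitting used DMSO as reference.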

[19] = ATG_GATA_CIS: Attagene CIS-FACTORIAL HepG2 Assay for human GATA Binding Protein (AID 2282944); settings: HepG2 GATA cis-element reporter, Attagene multiplex mRNA; actives raise or lower the signal
How it was run: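 Reporter transcripts from a GATA cis-regulated unit, among multiplexed reporters in transfected HepG2 cells, were measured by RT-PCR with capillary electrophoresis after 24 h dosing. Induction or loss scored relative to DMSO.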

[20] = target: Transcription factor E2F1 (Homo sapiens) (UniProt Q01094); assay: ATG_E2F_CIS: Attagene CIS-FACTORIAL HepG2 Assay for human E2F Transcription Factor 1 (AID 2282935); settings: HepG2 Attagene cis-reporter, E2F reporter RNA transcripts; actives raise or lower the signal
How it was run: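 Cis-element reporter mRNA induction in transiently transfected HepG2, 24 h exposure. Activity fitted in both directions relative to DMSO negative control.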

Measured: AC50

Sequence of Hepatocyte nuclear factor 3-beta (Homo sapiens) (Q9Y261 whole entry, looked up): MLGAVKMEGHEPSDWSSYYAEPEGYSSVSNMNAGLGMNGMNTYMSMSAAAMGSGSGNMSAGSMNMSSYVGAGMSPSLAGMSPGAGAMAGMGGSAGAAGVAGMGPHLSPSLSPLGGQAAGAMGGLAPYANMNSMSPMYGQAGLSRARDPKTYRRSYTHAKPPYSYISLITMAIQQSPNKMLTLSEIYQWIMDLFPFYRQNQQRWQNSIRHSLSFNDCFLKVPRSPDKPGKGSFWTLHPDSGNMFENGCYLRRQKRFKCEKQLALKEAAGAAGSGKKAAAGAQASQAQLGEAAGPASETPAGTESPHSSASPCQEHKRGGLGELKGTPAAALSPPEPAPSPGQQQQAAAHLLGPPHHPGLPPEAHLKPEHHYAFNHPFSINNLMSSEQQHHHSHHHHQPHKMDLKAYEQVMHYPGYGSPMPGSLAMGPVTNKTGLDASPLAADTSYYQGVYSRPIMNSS
Sequence of Aryl hydrocarbon receptor (Homo sapiens) (P35869 whole entry, looked up): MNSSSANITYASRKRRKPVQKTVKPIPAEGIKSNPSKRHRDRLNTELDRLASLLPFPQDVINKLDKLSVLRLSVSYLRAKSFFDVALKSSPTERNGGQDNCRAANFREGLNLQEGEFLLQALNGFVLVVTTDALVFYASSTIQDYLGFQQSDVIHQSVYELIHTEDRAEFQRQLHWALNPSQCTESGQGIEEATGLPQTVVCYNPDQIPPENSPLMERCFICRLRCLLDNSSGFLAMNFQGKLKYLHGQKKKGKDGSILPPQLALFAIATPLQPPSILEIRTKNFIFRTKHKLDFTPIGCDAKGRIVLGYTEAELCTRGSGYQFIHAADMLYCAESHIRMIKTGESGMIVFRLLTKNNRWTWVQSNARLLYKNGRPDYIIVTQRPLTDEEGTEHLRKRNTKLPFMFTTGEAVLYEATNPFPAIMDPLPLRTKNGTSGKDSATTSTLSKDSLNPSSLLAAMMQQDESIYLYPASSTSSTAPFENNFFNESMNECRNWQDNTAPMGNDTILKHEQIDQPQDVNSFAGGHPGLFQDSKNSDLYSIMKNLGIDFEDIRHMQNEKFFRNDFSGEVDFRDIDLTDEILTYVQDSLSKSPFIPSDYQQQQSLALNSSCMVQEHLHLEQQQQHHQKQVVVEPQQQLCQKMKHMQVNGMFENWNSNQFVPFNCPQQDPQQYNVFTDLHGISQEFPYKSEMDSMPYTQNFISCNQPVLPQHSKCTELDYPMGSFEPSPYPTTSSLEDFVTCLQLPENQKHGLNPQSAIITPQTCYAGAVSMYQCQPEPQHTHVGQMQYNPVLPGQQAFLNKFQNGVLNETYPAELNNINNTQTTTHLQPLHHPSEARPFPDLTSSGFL
Sequence of Retinoic acid receptor alpha (Homo sapiens) (P10276 whole entry, looked up): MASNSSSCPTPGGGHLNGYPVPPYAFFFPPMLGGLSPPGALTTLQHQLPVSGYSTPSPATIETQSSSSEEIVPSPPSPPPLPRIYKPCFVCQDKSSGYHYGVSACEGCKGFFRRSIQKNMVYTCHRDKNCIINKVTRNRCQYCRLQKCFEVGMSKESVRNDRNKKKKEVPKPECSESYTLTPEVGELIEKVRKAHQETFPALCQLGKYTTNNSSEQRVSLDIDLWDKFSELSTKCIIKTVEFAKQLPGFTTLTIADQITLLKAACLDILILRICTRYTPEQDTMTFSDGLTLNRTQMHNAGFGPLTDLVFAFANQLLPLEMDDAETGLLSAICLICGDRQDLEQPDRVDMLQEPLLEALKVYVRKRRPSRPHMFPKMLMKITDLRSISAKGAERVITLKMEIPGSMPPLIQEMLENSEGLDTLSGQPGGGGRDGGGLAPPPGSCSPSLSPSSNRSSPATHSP
Sequence of Transcription factor E2F1 (Homo sapiens) (Q01094 whole entry, looked up): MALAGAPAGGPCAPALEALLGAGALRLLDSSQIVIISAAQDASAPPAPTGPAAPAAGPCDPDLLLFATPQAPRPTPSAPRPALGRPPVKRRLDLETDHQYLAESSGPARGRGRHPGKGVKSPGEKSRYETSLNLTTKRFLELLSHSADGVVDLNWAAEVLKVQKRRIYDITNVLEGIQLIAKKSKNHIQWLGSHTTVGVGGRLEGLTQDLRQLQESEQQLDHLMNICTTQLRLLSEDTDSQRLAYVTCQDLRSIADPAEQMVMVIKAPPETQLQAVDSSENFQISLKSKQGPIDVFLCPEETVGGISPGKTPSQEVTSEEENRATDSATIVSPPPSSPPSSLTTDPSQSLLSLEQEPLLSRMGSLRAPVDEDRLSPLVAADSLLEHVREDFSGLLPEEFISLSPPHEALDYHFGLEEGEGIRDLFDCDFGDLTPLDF
Sequence of CCAAT/enhancer-binding protein beta (Homo sapiens) (P17676 whole entry, looked up): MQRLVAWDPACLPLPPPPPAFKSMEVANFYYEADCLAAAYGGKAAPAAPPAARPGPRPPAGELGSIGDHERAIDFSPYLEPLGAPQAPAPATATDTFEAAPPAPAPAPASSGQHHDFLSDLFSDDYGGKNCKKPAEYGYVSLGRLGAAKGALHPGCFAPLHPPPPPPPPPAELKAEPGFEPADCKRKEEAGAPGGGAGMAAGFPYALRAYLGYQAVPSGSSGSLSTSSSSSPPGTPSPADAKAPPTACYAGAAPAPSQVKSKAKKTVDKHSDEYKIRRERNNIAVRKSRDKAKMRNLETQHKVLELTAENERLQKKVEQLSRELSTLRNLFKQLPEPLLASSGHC

Cc1cc(C)n(CO)n1
inactive: [1] | [2] | [3] | [4] | [5] | [6] | [7] | [8] | [9] | [10] | [11] | [12] | [13] | [14] | [15] | [16]

COC(=O)c1ccccc1C
inactive: [1] | [2] | [3] | [4] | [5] | [6] | [7] | [8] | [9] | [10] | [11] | [17] | [12] | [13] | [14] | [18] | [15] | [16] | [19]

CCC(C)C(=O)OCCc1ccccc1 (stereo unspecified)
active: [1] 1.68 µM
inactive: [2] | [3] | [4] | [5] | [6] | [7] | [8] | [9] | [20] | [11] | [17] | [12] | [13] | [14] | [18] | [15] | [16] | [19]

C=C(C)C1CC=C(C)C(OC(C)=O)C1 (stereo unspecified)
inactive: [1] | [2] | [3] | [4] | [5] | [6] | [7] | [8] | [9] | [10] | [20] | [12] | [13] | [14] | [18] | [15] | [19]

CC12CCC(CC1)C(C)(C)O2
inactive: [1] | [2] | [3] | [4] | [5] | [6] | [7] | [8] | [9] | [20] | [11] | [17] | [12] | [13] | [14] | [18] | [15] | [16] | [19]

CCCSSCCC
inactive: [1] | [2] | [3] | [4] | [5] | [6] | [7] | [8] | [9] | [20] | [11] | [12] | [13] | [14] | [18] | [15] | [16] | [19]

CC(Cl)COP(=O)(OCC(C)Cl)OCC(C)Cl (stereo unspecified)
inactive: [1] | [2] | [3] | [4] | [5] | [6] | [7] | [8] | [9] | [20] | [11] | [17] | [12] | [13] | [14] | [18] | [15] | [16] | [19]

CCc1cccc(C)c1N(C(=O)CS(=O)(=O)O)C(C)COC (stereo unspecified)
inactive: [1] | [2] | [3] | [4] | [5] | [6] | [7] | [8] | [9] | [20] | [11] | [17] | [12] | [13] | [18] | [15] | [16] | [19]
active: [14] 27.5 µM
